FUS suppressor: suppressors of FUS proteinopathy in yeast. S. cerevisiae FUS-expressing, growth rescue, OD600, 24 h. Potency, µM (top dose mostly 76.6 µM), actives largely listed as activators. actives 0.24% (n = 390,000). AID 1347120;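 note: plate controls were DMSO vehicle for no effect and reference control for full effect; nearly all actives have a fitted effect of over 55% in size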
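Compound concentration series was pinned onto galactose-induced FUS-expressing yeast seeded at OD 0.005. Plates sat 24hr at 30C; absorbance at 600 nm gave growth. DMSO served as background control.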
TDP-43 yeast inh: TDP-43 toxicity inhibition in yeast. Potency, µM (titrated, usually from 46.1 µM), for inactives: top-dose growth rescue (activation), usual class: activators. TDP-43 expressing yeast growth rescue, BacTiter-Glo, 24 h. actives 1.8% (n = 410,000). AID 652104; note: % of control where 0% means no effect; nearly all actives have a fitted effect of over 50% in size
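Galactose-induced TDP-43 yeast, OD600=0.02, compound pinned; 24 hr, 30 deg C; BacTiter-Glo luminescence for growth. Inhibitors of TDP-43 toxicity read as activators.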
Abeta yeast res: restores growth of yeast expressing A-beta42 peptide. yeast expressing A-beta42, growth rescue, OD600, 48 h; response scale: 0% DMSO, 100% iron-clioquinol control. Potency, µM (doses to about 46.1 µM), usual class: activators. actives 0.063% (n = 410,000); note: nearly all actives have a fitted effect of over 55% in size
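Yeast growth medium received pinned compounds, then yeast cells expressing toxic A-beta were added; plates incubated at 30 C for 48 hr. Growth read as absorbance at 600 nm, normalized to DMSO and equimolar FeCl3 plus clioquinol controls.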
aSyn yeast inh: inhibitors of alpha-synuclein toxicity in yeast; Yeast expressing alpha-synuclein, growth rescue, BacTiter-Glo, 24 h; Potency, µM (titrated, usually from 46.1 µM), inactives show top-dose growth rescue (activation), hits mostly activators; actives 0.14% (n = 370,000); AID 652106; note: % of control where 0% means no effect; nearly all actives have a fitted effect of over 65% in size
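Rescue of yeast growth: cells expressing toxic alpha-synuclein, induced in galactose at OD600 0.02, incubated with compound 24 h at 30 C. ATP luminescence quantified growth; inhibitors of toxicity appear as activators.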
An asterisk follows results filed as active; [ ] = dose if it differs, or a comment. A selection: hits, their analogues and other compounds. The true share with any hit is near 2.1%. Calls come from the whole dose curve; as a rule, active = well fitted curve in the direction sought with a large enough effect; inconclusive = small, poorly fitted or top-dose-only effect, or another doubt; inactive = no such curve, though single readings can be large; an effect the other way counts as inactive or inconclusive. Potency is the fitted concentration of half-maximal effect.

For Cc1nn2c3ccccc3nc2c2ccccc12 the results were FUS suppressor inactive, TDP-43 yeast inh 39.8µM*, Abeta yeast res inactive and aSyn yeast inh 27.0%.
`NNC(=O)c1cc(-c2cccs2)nc2ccccc12` gave FUS suppressor inactive, TDP-43 yeast inh -8.7%, Abeta yeast res inactive and aSyn yeast inh -0.8%.
COC(=O)C(CN)CN1C(=O)c2ccccc2C1=O (stereo not given) was read as FUS suppressor inactive.
Screening CC(=O)CSc1nnc2cc(C)c3ccccc3n12 returned FUS suppressor inactive, TDP-43 yeast inh -0.9%, Abeta yeast res inactive and aSyn yeast inh -4.2%.
`Cc1ccc(C(=O)OCC(=O)NCC2COc3ccccc3O2)cc1` (stereo not given) gave FUS suppressor inactive, TDP-43 yeast inh inconclusive, Abeta yeast res inconclusive and aSyn yeast inh 2.1%.
For O=C(Nc1nnc(-c2ccco2)o1)c1ccc(Cl)s1 the results were FUS suppressor inactive, TDP-43 yeast inh inconclusive, Abeta yeast res inactive and aSyn yeast inh 6.7%.
Screening Cn1c(=O)c2c(nc(Oc3cccc(Br)c3)n2C)n(C)c1=O returned FUS suppressor inactive, TDP-43 yeast inh 12.6µM*, Abeta yeast res inconclusive and aSyn yeast inh 5.4%.
`CCCCOC(=O)n1c(=O)oc2ccccc21` gave FUS suppressor inactive, TDP-43 yeast inh 5.5%, Abeta yeast res inactive[9.22 µM] and aSyn yeast inh -4.1%.
For COc1ccc(C2OCCNC3C2C(=O)N(Cc2ccc(OC)cc2OC)C3Cc2ccccc2)cc1 (stereo not given) the results were FUS suppressor inactive.
For Clc1cccc(-c2nc3ccc(Cl)cn3c2Cc2ccccc2)c1 the results were FUS suppressor inactive, TDP-43 yeast inh 15.8µM*, Abeta yeast res inactive and aSyn yeast inh 19.4%.
Screening COc1ccccc1NC(=O)c1cc2ccc3cccnc3c2[nH]1 returned FUS suppressor inconclusive, TDP-43 yeast inh 14.1µM* and Abeta yeast res inactive.
Screening O=C(CSc1cccc[n+]1[O-])N1CCCCCC1 returned FUS suppressor inactive, TDP-43 yeast inh 9.3%, Abeta yeast res inactive and aSyn yeast inh 0.1%.
O=C(O)CCC(=O)c1ccc(C2CCCCCC2)cc1 was read as FUS suppressor inactive, TDP-43 yeast inh 17.8µM*, Abeta yeast res inactive and aSyn yeast inh -15.3%.
Oc1ccccc1-c1n[nH]c(-c2ccccc2O)n1 was read as TDP-43 yeast inh -19.0%, Abeta yeast res inactive and aSyn yeast inh 5.1%.
CN(C)/C=N/c1nc2nccc(-c3ccccn3)n2n1 was read as FUS suppressor inactive, TDP-43 yeast inh 10.4%[9.22 µM], Abeta yeast res inactive and aSyn yeast inh -2.4%.
`CC(Nc1cc(N2CCN(C(=O)C(C)(C)C)CC2)ccc1[N+](=O)[O-])c1ccccc1` (stereo not given) gave FUS suppressor inconclusive, TDP-43 yeast inh 20µM*, Abeta yeast res inactive and aSyn yeast inh 0.1%.
Screening Nc1ncnc2nc(-c3ccccc3)[nH]c12 returned FUS suppressor inactive, TDP-43 yeast inh 16.9%, Abeta yeast res inactive and aSyn yeast inh -9.1%.
`Cc1cccc(NC(=O)/C(=C\c2ccco2)NC(=O)c2cccs2)c1` gave FUS suppressor inactive, TDP-43 yeast inh 13.2%, Abeta yeast res inactive and aSyn yeast inh 0.5%.
Screening Cc1cc(C(=O)NC2CCC(C)CC2)c(C)o1 (stereo not given) returned FUS suppressor inactive, TDP-43 yeast inh 12.6µM*, Abeta yeast res inactive and aSyn yeast inh inconclusive.
`CCNc1nc(Cl)nc(NC2CCCCC2)n1` gave FUS suppressor inactive, TDP-43 yeast inh 12.6µM*, Abeta yeast res inactive and aSyn yeast inh -7.9%.
For COc1cc(NC(=O)c2ccccc2)cc(OC)c1 the results were FUS suppressor inactive, TDP-43 yeast inh 0.0%, Abeta yeast res inactive and aSyn yeast inh 3.55µM*.
Screening O=C1CC(c2ccccc2)Cc2[nH]c(=O)c(C(=O)O)cc21 (stereo not given) returned aSyn yeast inh -13.1%.
Cc1ccc(Cl)cc1NC(=O)COC(=O)CC1CCCCC1 was read as FUS suppressor inactive, TDP-43 yeast inh 12.6µM*, Abeta yeast res inconclusive and aSyn yeast inh 4.3%.
Screening COC(=O)C1=C(C)NC(=O)CC1c1cccc(OC)c1OC (stereo not given) returned FUS suppressor inactive, TDP-43 yeast inh -24.5%, Abeta yeast res inactive and aSyn yeast inh 0.6%.
`O=C(NCCc1ccccc1)OCc1cn(Cc2cc(F)ccc2F)nn1` gave FUS suppressor inactive.
Screening CCc1ccc(CNC(=O)c2c(C)oc3ncn(CC(C)C)c(=O)c23)cc1 returned FUS suppressor inactive, TDP-43 yeast inh 25.1µM* and Abeta yeast res inactive.
For CC(C)(C)c1ccc(OCCC(=O)OCC(=O)NC2CCCCC2)cc1 the results were FUS suppressor inactive, TDP-43 yeast inh 35.5µM*, Abeta yeast res inactive and aSyn yeast inh 7.3%.
`CCCOc1ccc(CCC(=O)O)cc1` gave FUS suppressor inactive, TDP-43 yeast inh 14.1µM*, Abeta yeast res inactive and aSyn yeast inh 0.7%.
For CC(=O)c1ccc(OCc2cc(C(=O)N(C)C3CCOC3)no2)cc1 (stereo not given) the results were FUS suppressor inactive, TDP-43 yeast inh 10.0%, Abeta yeast res inactive and aSyn yeast inh 0.7%.
`Nc1c(Cl)cnc(C(Cl)(Cl)Cl)c1Cl` gave FUS suppressor inactive, TDP-43 yeast inh 12.6µM*, Abeta yeast res inactive and aSyn yeast inh -0.1%.
Cc1ccc(-c2cc(C#N)c3n(c2=O)CCC3)cc1 was read as FUS suppressor inactive.
For CCOc1ccc(CCNC(=O)c2nn(C)c3c2CSc2ccccc2-3)cc1 the results were FUS suppressor inactive, TDP-43 yeast inh 10.3% and Abeta yeast res inactive.
O=C(Nc1ncc2c(n1)-c1ccccc1CC2)c1cccc(Cl)c1 was read as TDP-43 yeast inh 12.6µM*, Abeta yeast res inactive and aSyn yeast inh -1.9%.
Cc1cc(C)cc(OCCn2nnc3ccccc32)c1 was read as FUS suppressor inactive, TDP-43 yeast inh 22.4µM*, Abeta yeast res inactive and aSyn yeast inh 2.6%.
For COc1cc(NC(=O)Cn2c(=O)ccc3cc(S(=O)(=O)N4CCCC4)ccc32)cc(OC)c1 the results were FUS suppressor inactive, TDP-43 yeast inh 16.3%, Abeta yeast res inactive and aSyn yeast inh -7.6%.
Screening Nc1ccc(N2CCN(c3ccccc3)CC2)c(F)c1 returned FUS suppressor inactive, TDP-43 yeast inh 22.4µM*, Abeta yeast res inactive and aSyn yeast inh 0.8%.
N#Cc1ccccc1OCC(=O)Nc1ccc2c(c1)OCCO2 was read as TDP-43 yeast inh inconclusive, Abeta yeast res inactive and aSyn yeast inh 2.7%.

Source: PubChem (National Center for Advancing Translational Sciences (NCATS))
